Screens deposited in PubChem BioAssay by National Center for Advancing Translational Sciences (NCATS).
G9a block – inhibitors of human histone lysine methyltransferase G9a | G9a H3K9 monomethylation, AlphaScreen, 2 h | Potency, µM (top dose mostly 102 µM), usual class: inhibitors | actives 8.8% (n = 350,000) | AID 504332; further: nearly all actives have a fitted effect of over 75% in size
Target sequence (Q96KQ7 913-1193 limits assumed): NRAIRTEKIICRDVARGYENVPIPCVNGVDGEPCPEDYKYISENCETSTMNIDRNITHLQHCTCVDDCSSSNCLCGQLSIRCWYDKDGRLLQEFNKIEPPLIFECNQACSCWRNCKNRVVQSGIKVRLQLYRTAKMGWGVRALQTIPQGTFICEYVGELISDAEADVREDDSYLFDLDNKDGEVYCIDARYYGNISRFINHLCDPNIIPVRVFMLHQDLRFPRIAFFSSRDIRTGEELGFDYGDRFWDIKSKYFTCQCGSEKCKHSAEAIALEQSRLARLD
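Enzyme 20 nM + cpd, 15 min RT; add b-H3K9 pep 500 nM / SAM 20 uM; 2 h RT; anti-H3K9me1 Ab 0.5 ug/mL + SA donor / anti-rabbit acceptor beads 20 ug/mL each, 10 min; AlphaScreen read.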
BAZ2B block – BAZ2B (human) inhibition | AlphaScreen BAZ2B-H3K14Ac peptide displacement | Potency, µM (highest dose often 114 µM), hits mostly inhibitors | Q9UIF8 | actives 4.4% (n = 360,000); further: nearly all actives have a fitted effect of over 60% in size
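Compounds, titrated to a top concentration of 110 uM, were incubated 30 min at room temperature with preformed BAZ2B/acetyl-K14 H3 peptide complex (50 nM each). Proximity signal was measured by AlphaScreen after 20 min with beads.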
PI5P4K alpha inh – blocks human PI5P4K alpha kinase activity; PI5P4Kalpha enzyme, ADP-Glo luminescence, 60 min; active compounds read low; max response, %; actives 1.2% (n = 330,000); AID 652105; active means max response of -50% or lower; inconclusive means between -30% and -50%; inactive means -30% or higher; further: value at the top dose of about 77 µM
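PI5P4Kalpha ADP-Glo assay; 5 microM ATP final; 60 min RT reaction; HEPES pH 7.4/EGTA/CHAPS, 5% DMSO; controls lacking substrate or enzyme; luminescent end-point.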
JMJD2A Tudor – inhibitors of human JMJD2A Tudor domain | O75164 | AlphaScreen JMJD2A-Tudor / H3K4me3 peptide binding | Potency, µM (series often up to 114 µM), hits mostly inhibitors | actives 4.4% (n = 390,000) | AID 504339; further: nearly all actives have a fitted effect of over 50% in size
HP1b binding inh – blocks HP1-beta chromodomain binding to methylated histone tails | AlphaScreen HP1-beta / biotin-H3K9me3 peptide binding | Potency, µM (series often up to 114 µM), hits mostly inhibitors | actives 0.56% (n = 390,000); further: nearly all actives have a fitted effect of over 70% in size
Target sequence (P83916 whole entry, looked up): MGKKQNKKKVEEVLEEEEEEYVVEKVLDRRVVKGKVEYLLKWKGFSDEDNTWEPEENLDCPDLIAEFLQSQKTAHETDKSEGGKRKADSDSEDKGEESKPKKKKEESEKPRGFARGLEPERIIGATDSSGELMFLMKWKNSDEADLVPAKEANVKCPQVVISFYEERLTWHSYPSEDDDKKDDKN
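AlphaScreen: HP1-beta (50 nM) preformed 30 min with biotin-H3(1-18)K9me3 peptide (50 nM) in PBS pH 7.4, 0.01% Tween-20. Compound added for 30 min at RT, then streptavidin donor/nickel chelate acceptor beads (10 ug/mL) for 30 min.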
PLK1 PBD block – PLK1 (human) polo-box domain binding inhibition; Plk1 PBD binding of FITC phosphopeptide, fluorescence polarization; actives 2.8% (n = 360,000); Potency, µM, actives largely listed as inhibitors; P53350; further: series mostly up to about 57 µM; nearly all actives have a fitted effect of over 65% in size
Of the large screens only hits and unclear results are named; the others gave an inactive call. Sampled rows, rich in hits. Any-hit rate of the full collection: about 12%. Unless noted, the call rests on the fitted dose curve; in most records, active means well fitted curve in the direction sought with a large enough effect; inconclusive means small, poorly fitted or top-dose-only effect, or another doubt; inactive means no such curve, though single readings can be large; an effect the other way counts as inactive or inconclusive.

Cn1c2cc(CO)sc2c2cnn(Cc3ccccc3F)c(=O)c21	none (no result: G9a block, BAZ2B block, PI5P4K alpha inh, HP1b binding inh, PLK1 PBD block)
S=C(Nc1ccc(Cl)cc1)c1nc2ccccc2[nH]1	BAZ2B block 45µM, JMJD2A Tudor inconclusive, HP1b binding inh inconclusive
Cn1c2c(c(=O)n(C)c1=O)[C@@]1(C(=O)Nc3ccccc31)C(C#N)=C(N)O2	G9a block 45µM, PLK1 PBD block inconclusive
COC(=O)c1ccc(CSc2nc3scc(-c4cccs4)c3c(=O)[nH]2)o1	G9a block inconclusive, JMJD2A Tudor 44.7µM, PLK1 PBD block inconclusive (no result: BAZ2B block, PI5P4K alpha inh)
COc1ccc(C(=O)N(Cc2ccc(N(C)C)cc2)CC2CCCO2)cc1 (stereo not drawn)	G9a block 11µM, BAZ2B block inconclusive, JMJD2A Tudor inconclusive (no result: PI5P4K alpha inh, PLK1 PBD block)
Cc1oc(/N=C/c2ccc(O)cc2O)c(C#N)c1C	G9a block 45µM, PLK1 PBD block inconclusive
COc1cccc(NC(=O)CN(C)C(=O)CSCC(=O)Nc2ccc(C)cc2)c1	none
O=C(/C=C/c1ccccc1)Oc1cccc(C(=S)N2CCOCC2)c1	G9a block 39.8µM
Cc1cc(N2CCN(C)CC2)nc2ccc(NC(=S)N3CCN(c4ccc(Cl)cc4)CC3)cc12	G9a block 40µM
CCOc1ccc(-n2c(N)c(C(=O)NCc3cccnc3)sc2=S)cc1	G9a block inconclusive, PLK1 PBD block 27µM
Cc1c2cnn(CC(=O)NCC(C)c3ccccc3)c(=O)c2c(C)n1Cc1cccc(Cl)c1 (stereo not drawn)	none (no result: PI5P4K alpha inh, PLK1 PBD block)
Cc1ccc(S(=O)(=O)N(OCc2ccccc2)C(C)C(=O)O)cc1 (stereo not drawn)	none (no result: G9a block, BAZ2B block)
Cc1cccc(N2CCN(C(=O)c3ccc(N4CCCC4=O)cc3)CC2C)c1 (stereo not drawn)	none
CCc1cc2c(cc3c(=O)n(CC(=O)N4CCN(C)CC4)ncn32)s1	JMJD2A Tudor inconclusive, PLK1 PBD block 21µM (no result: G9a block)
CN(C)c1ccc(-c2ccncc2)cc1	none (no result: PI5P4K alpha inh, JMJD2A Tudor, HP1b binding inh, PLK1 PBD block)
Cc1nc(/N=C\c2ccc(N(C)C)cc2)sc1C	none
O=C(NNc1cc(Cl)ccc1Cl)C1CCC1	G9a block 50µM, JMJD2A Tudor 71µM, PLK1 PBD block 27µM
CCC(=O)N1CCc2cc(S(=O)(=O)CCC(=O)Nc3ccc(C(C)=O)cc3)ccc21	none
CC(C)(C)c1ccc(C(=O)NC(=S)NNC(=O)c2cccs2)cc1	G9a block 39.8µM, JMJD2A Tudor inconclusive
CC1=C(C(=O)N(C)C)CC(CC(=O)NC2CCCCC2)C(=O)N1Cc1ccc(F)cc1 (stereo not drawn)	none (no result: G9a block, BAZ2B block, JMJD2A Tudor, HP1b binding inh)
Cc1sc2ncn(CC(=O)Nc3ccc(F)cc3Cl)c(=O)c2c1S(=O)(=O)N1CCN(c2ncccn2)CC1	none (no result: PI5P4K alpha inh, PLK1 PBD block)
CC1(c2ccccc2)NC(=O)N(CC(=O)Nc2ccccc2C(=O)NC2CC2)C1=O (stereo not drawn)	none
C=CCSc1nc2sc(C)c(C)c2c(=O)n1CC=C	G9a block 5.6µM
Cc1cccc(Nc2nc(-c3sc(C)nc3C)cs2)c1	G9a block inconclusive, BAZ2B block inconclusive, JMJD2A Tudor inconclusive, HP1b binding inh inconclusive
CCNc1nc2c(c(=O)n(C)c(=O)n2C)n1CCCc1ccccc1	PI5P4K alpha inh inconclusive, JMJD2A Tudor inconclusive, PLK1 PBD block 3.4µM
O=C(NNc1nc2c(F)cccc2s1)c1ccc(F)cc1	none
COc1ccc2nc(SCC(N)=O)[nH]c2c1	none (no result: PI5P4K alpha inh)
Cc1ccc(-c2nnn(CC(=O)N(Cc3ccc(F)cc3)C(C(=O)NC3CCCC3)c3ccncc3)n2)o1 (stereo not drawn)	G9a block inconclusive
O=C(CCCn1c(=O)c2cccn2c2ccccc21)NCc1ccccc1Br	none (no result: PI5P4K alpha inh, PLK1 PBD block)
Cc1ccsc1C1CC(=O)Nc2ccccc2S1 (stereo not drawn)	none
